Assay results from PubChem BioAssay (EPA / NIEHS).
Some structures have more than one record in an assay (separate samples or runs), and their calls can disagree. Active and inactive are the calls of the source. The calls were made as follows: active = hit-call score of the fitted dose curve at least 0.9, where 1 is the maximum; inactive = score below 0.9.

Assays:
[1] = read-out: Macrophage colony-stimulating factor (MCSF), CSF1 (gene 1435); experiment: BSK_hDFCGF_MCSF: BioMAP Diversity Plus: hDFCGF Assay for Macrophage colony-stimulating factor (MCSF) Biomarker Activity (AID 2283060); settings: primary human foreskin fibroblasts; actives raise or lower the signal
How it was run: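 ELISA read-out of M-CSF in human dermal foreskin fibroblast cultures, 24 h after chemical dosing; gain or loss of signal fitted bidirectionally relative to DMSO baseline.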

[2] = BSK_hDFCGF_SRB: Viability Assessment in the BioMAP Diversity Plus: hDFCGF Assay (AID 2283061); settings: primary human foreskin fibroblasts;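 also: cells exposed to compound for 24 h before the read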
How it was run: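 Primary human foreskin fibroblasts; 24 h post-dose; fixed 10% TCA, stained 0.1% SRB, A560 read; total protein as overt cytotoxicity measure; curves fit bidirectionally vs DMSO control.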

[3] = read-out: TIMP metallopeptidase inhibitor 1 (TIMP1), TIMP1 (gene 7076); experiment: BSK_hDFCGF_TIMP1: BioMAP Diversity Plus: hDFCGF Assay for TIMP metallopeptidase inhibitor 1 (TIMP1) Biomarker Activity (AID 2283062); settings: primary human foreskin fibroblasts; actives raise or lower the signal
How it was run: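 ELISA readout of TIMP-1 from human dermal foreskin fibroblast cultures 24 h post-dosing. Curves were fitted in both directions against DMSO baseline, with SRB total-protein staining in parallel cultures as a cytotoxicity check.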

[4] = read-out: Monokine induced gamma interferon (MIG), CXCL9 (gene 4283); experiment: BSK_hDFCGF_MIG: BioMAP Diversity Plus: hDFCGF Assay for Monokine induced gamma interferon (MIG) Biomarker Activity (AID 2283063); settings: primary human foreskin fibroblasts; actives raise or lower the signal
How it was run: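 Fibroblasts (human foreskin, primary) dosed, 24 h, MIG by ELISA; fit bidirectional vs DMSO.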

[5] = read-out: Matrix Metallopeptidase 1 (MMP1), MMP1 (gene 4312); experiment: BSK_hDFCGF_MMP1: BioMAP Diversity Plus: hDFCGF Assay for Matrix Metallopeptidase 1 (MMP1) Biomarker Activity (AID 2283064); settings: primary human foreskin fibroblasts; actives raise or lower the signal
How it was run: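 Primary human foreskin fibroblasts exposed to chemicals for 24 h; MMP1 measured by ELISA. Cytotoxicity tracked by SRB staining in parallel cultures; bidirectional fit relative to DMSO.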

[6] = read-out: Vascular cell adhesion molecule 1 (VCAM1), VCAM1 (gene 7412); experiment: BSK_hDFCGF_VCAM1: BioMAP Diversity Plus: hDFCGF Assay for Vascular cell adhesion molecule 1 (VCAM1) Biomarker Activity (AID 2283065); settings: primary human foreskin fibroblasts; actives raise or lower the signal;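 as to AC50: VCAM-1 protein level quantified by ELISA after 24 h chemical exposure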
How it was run: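 ELISA read-out of VCAM-1 on human skin fibroblasts, 24 h post-dose; gain or loss of signal fitted bidirectionally against DMSO baseline.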

[7] = read-out: Intercellular Adhesion Molecule 1 (ICAM1), ICAM1 (gene 3383); experiment: BSK_KF3CT_ICAM1: BioMAP Diversity Plus: KF3CT Assay for Intercellular Adhesion Molecule 1 (ICAM1) Biomarker Activity (AID 2283067); settings: primary human keratinocytes with fibroblasts; actives raise or lower the signal
How it was run: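 ELISA readout of ICAM-1; KF3CT human skin co-culture (keratinocytes + foreskin fibroblasts), 24 h post-dose; gain/loss fit vs DMSO baseline.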

[8] = read-out: Interferon-gamma inducible Protein 10 (IP10), CXCL10 (gene 3627); experiment: BSK_KF3CT_IP10: BioMAP Diversity Plus: KF3CT Assay for Interferon-gamma inducible Protein 10 (IP10) Biomarker Activity (AID 2283068); settings: primary human keratinocytes with fibroblasts; actives raise or lower the signal
How it was run: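 ELISA read-out of IP-10 after 24 h chemical dosing of human skin primary co-culture (keratinocytes, foreskin fibroblasts). Gain or loss of signal relative to DMSO, bidirectional curve fit.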

[9] = BSK_KF3CT_SRB: Viability Assessment in the BioMAP Diversity Plus: KF3CT Assay (AID 2283069); settings: primary human keratinocytes with fibroblasts;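 also: total protein by sulforhodamine B staining as a cytotoxicity measure; read 24 h after compound addition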
How it was run: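 Human keratinocyte and foreskin fibroblast co-culture exposed to chemical for 24 h. Total protein measured in parallel cultures by 0.1% sulforhodamine B staining after 10% TCA fixation, read at 560 nm; bidirectional fit relative to DMSO.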

[10] = read-out: TIMP metallopeptidase inhibitor 2 (TIMP2), TIMP2 (gene 7077); experiment: BSK_KF3CT_TIMP2: BioMAP Diversity Plus: KF3CT Assay for TIMP metallopeptidase inhibitor 2 (TIMP2) Biomarker Activity (AID 2283071); settings: primary human keratinocytes with fibroblasts; actives raise or lower the signal
How it was run: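 Cells: human keratinocytes co-cultured with foreskin fibroblasts. Treat with chemical, 24 h. Measure TIMP-2 by ELISA; fit curves bidirectionally vs DMSO baseline.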

[11] = read-out: C-C motif chemokine 2 (Homo sapiens) (UniProt P13500); experiment: BSK_KF3CT_MCP1: BioMAP Diversity Plus: KF3CT Assay for Monocyte Chemoattractant Protein 1 (MCP1/CCL2) Biomarker Activity (AID 2283073); settings: primary human keratinocytes with fibroblasts; actives raise or lower the signal
How it was run: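 KF3CT skin co-culture (keratinocytes/foreskin fibroblasts), 24 h post-dose; MCP-1 by ELISA; gain/loss of signal fit bidirectionally vs DMSO baseline.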

[12] = read-out: Matrix Metallopeptidase 9 (MMP9), MMP9 (gene 4318); experiment: BSK_KF3CT_MMP9: BioMAP Diversity Plus: KF3CT Assay for Matrix Metallopeptidase 9 (MMP9) Biomarker Activity (AID 2283074); settings: primary human keratinocytes with fibroblasts; actives raise or lower the signal;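 as to AC50: MMP9 protein level quantified by ELISA in the co-culture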
How it was run: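 Human keratinocyte and foreskin fibroblast co-culture exposed to chemicals for 24 h; MMP9 biomarker measured by ELISA, bidirectional fitting relative to DMSO; cytotoxicity tracked by SRB total protein staining in parallel cultures.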

[13] = read-out: urokinase plasminogen activator (uPA), PLAU (gene 5328); experiment: BSK_KF3CT_uPA: BioMAP Diversity Plus: KF3CT Assay for urokinase plasminogen activator (uPA) Biomarker Activity (AID 2283075); settings: primary human keratinocytes with fibroblasts; actives raise or lower the signal
How it was run: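 Primary human keratinocyte/foreskin fibroblast co-culture exposed to chemical; uPA measured by ELISA at 24 h. Bidirectional fit versus DMSO, with parallel SRB total-protein staining for cytotoxicity.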

[14] = read-out: CD40, CD40 (gene 958); experiment: BSK_LPS_CD40: BioMAP Diversity Plus: LPS Assay for CD40 Biomarker Activity (AID 2283076); settings: primary human HUVEC with PBMC; actives raise or lower the signal
How it was run: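 ELISA readout of CD40 in HUVEC/PBMC co-culture (BSK_LPS system), 24 h post-dosing; bidirectional curve fit, DMSO baseline; parallel SRB total-protein staining for cytotoxicity.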

[15] = read-out: E-selectin (Homo sapiens) (UniProt P16581); experiment: BSK_LPS_Eselectin: BioMAP Diversity Plus: LPS Assay for Eselectin Biomarker Activity (AID 2283077); settings: primary human HUVEC with PBMC; actives raise or lower the signal
How it was run: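 ELISA readout of E-selectin, 24 h post-dose, HUVEC + PBMC co-culture (LPS system). Gain or loss of signal vs DMSO baseline, bidirectional fit.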

[16] = read-out: Interleukin-8 (IL8), CXCL8 (gene 3576); experiment: BSK_LPS_IL8: BioMAP Diversity Plus: LPS Assay for Interleukin-8 (IL8) Biomarker Activity (AID 2283078); settings: primary human HUVEC with PBMC; actives raise or lower the signal
How it was run: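 HUVEC + PBMC co-culture, LPS-activated; test chemicals dosed, IL-8 read by ELISA at 24 h. Bidirectional curve fit vs DMSO baseline (gain or loss of signal).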

[17] = BSK_LPS_SRB: Viability Assessment in the BioMAP Diversity Plus: LPS Assay (AID 2283079); settings: primary human HUVEC with PBMC;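 also: total protein by sulforhodamine B absorbance as a cytotoxicity measure; measured one day after compound addition; fitted in both directions against DMSO so loss or gain of signal counts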
How it was run: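 HUVEC + PBMC co-culture, LPS-stimulated; compound 24 h. 10% TCA fix, 0.1% SRB stain, A560. Bidirectional fit vs DMSO.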

[18] = read-out: Interleukin-1 alpha (IL1a), IL1A (gene 3552); experiment: BSK_KF3CT_IL1a: BioMAP Diversity Plus: KF3CT Assay for Interleukin-1 alpha (IL1a) Biomarker Activity (AID 2283070); settings: primary human keratinocytes with fibroblasts; actives raise or lower the signal
How it was run: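 Primary human keratinocyte plus foreskin fibroblast co-culture, dosed and measured at 24 h in 96-well plates. IL-1a level quantified by ELISA; bidirectional fit relative to DMSO.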

[19] = read-out: Transforming growth factor beta 1 (TGFb1), TGFB1 (gene 7040); experiment: BSK_KF3CT_TGFb1: BioMAP Diversity Plus: KF3CT Assay for Transforming growth factor beta 1 (TGFb1) Biomarker Activity (AID 2283072); settings: primary human keratinocytes with fibroblasts; actives raise or lower the signal
How it was run: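 Primary human skin cells (keratinocytes, foreskin fibroblasts) were co-cultured, exposed to test chemical and sampled at 24 h. TGF-b1 levels were measured by ELISA and fitted bidirectionally relative to DMSO.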

Measured: AC50

Chain of E-selectin (Homo sapiens) (P16581 whole entry, looked up): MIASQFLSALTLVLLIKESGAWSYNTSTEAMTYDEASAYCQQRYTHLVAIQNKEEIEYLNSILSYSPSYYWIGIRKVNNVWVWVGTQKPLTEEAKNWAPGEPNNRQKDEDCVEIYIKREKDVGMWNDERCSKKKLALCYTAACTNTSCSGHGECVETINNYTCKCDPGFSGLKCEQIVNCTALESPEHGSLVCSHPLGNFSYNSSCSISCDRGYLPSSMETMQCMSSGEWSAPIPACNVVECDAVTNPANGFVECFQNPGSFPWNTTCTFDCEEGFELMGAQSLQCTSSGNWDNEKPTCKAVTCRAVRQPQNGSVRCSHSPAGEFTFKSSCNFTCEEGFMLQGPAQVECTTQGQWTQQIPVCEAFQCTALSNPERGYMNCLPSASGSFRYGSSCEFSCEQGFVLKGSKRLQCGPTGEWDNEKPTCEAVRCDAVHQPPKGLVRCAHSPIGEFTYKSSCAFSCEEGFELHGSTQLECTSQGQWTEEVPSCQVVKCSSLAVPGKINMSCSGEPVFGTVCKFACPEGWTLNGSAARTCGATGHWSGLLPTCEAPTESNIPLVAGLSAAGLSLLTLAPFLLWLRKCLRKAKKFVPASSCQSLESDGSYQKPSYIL

NC(=O)C(F)(F)C(F)(F)C(F)(F)C(F)F
inactive: [1] | [2] | [3] | [4] | [5] | [6] | [7] | [8] | [9] | [10] | [11] | [12] | [13] | [14] | [15] | [16] | [17]
active: [16] 22.7 µM

NC(=O)C(F)(F)C(F)(F)C(F)(F)C(F)(F)C(N)=O
not listed: [19]
inactive: all other assays above

Cc1ccc(O)c(-n2nc3ccccc3n2)c1
not listed: [18]
inactive: all other assays above

OCC(F)(F)C(F)(F)C(F)(F)C(F)(F)C(F)(F)C(F)(F)CO
not listed: [19]
inactive: all other assays above

Cc1cc(C)c(O)c(C(C)(C)C)c1
inactive: [16]
active: [1] 34.4 µM | [2] 35.2 µM | [3] 30.1 µM | [4] 32.8 µM | [5] 34 µM | [6] 34.7 µM | [7] 35.1 µM | [8] 34.2 µM | [9] 33.5 µM | [18] 31.1 µM | [10] 28.8 µM | [19] 30.8 µM | [11] 32.8 µM | [12] 30.2 µM | [13] 30.9 µM | [14] 30.9 µM | [15] 32.1 µM | [17] 36.3 µM

CN(C(=O)C(F)(F)C(F)(F)C(F)(F)F)[Si](C)(C)C
not listed: [19]
inactive: all other assays above
